{
  "source": "PubChem BioAssay (NCI)",
  "note": "About 79,000 compounds went through this panel and 15% of them were active in at least one assay; those are over-represented in the sample as a whole. Calls of active or inactive are those of the source. No stated cut-off is given here; in the data, active means growth inhibition above about 70%; inactive means the rest.",
  "data": [
    {"test": "NCI Yeast Anticancer Drug Screen. Data for the sgs1 mgt1 strain (AID 161);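 further: 0% = growth of cultures given vehicle only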", "details": "S. cerevisiae sgs1 mgt1 strain, at 5.0 µM (retest, dose inferred, filed as 0.5), stronger effect = higher value", "in_short": "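Test agents were incubated with a DNA-repair-mutant yeast strain. Growth was then read and compared against vehicle-treated controls.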", "values": [
      {"smiles": "O=C(/C=C/c1cccc(Cl)c1)c1ccccc1", "growth inhibition": "7% (inactive)"},
      {"smiles": "COc1cccc(N2C(=O)C3CC(CC(C)(C)C)c4c([nH]c5ccccc45)C3C2=O)c1", "note": "(stereo not given)", "growth inhibition": "13% (inactive)"},
      {"smiles": "O=C1c2ccccc2NC(=O)C2C1C(c1ccccc1)CC2(O)c1ccccc1", "note": "(stereo not given)", "growth inhibition": "16% (inactive)"},
      {"smiles": "CCOC(=O)C1SC(=Nc2ccc(Cl)cc2)N=C1C", "note": "(stereo not given)", "growth inhibition": "26% (inactive)"},
      {"smiles": "COC(=O)c1nc(=S)[nH]c(C(=O)OC)c1C(=O)c1ccccn1", "growth inhibition": "0% (inactive)"},
      {"smiles": "Cn1c2c(c3ccccc31)CCN1C[C@@H]3CCCC[C@H]3C[C@@H]21", "growth inhibition": "-2% (inactive)"},
      {"smiles": "CCCCCCCCCCCC1=NCCN1CCNCCCC", "growth inhibition": "6% (inactive)"},
      {"smiles": "CN=C(N)N/N=C(\\C)c1ccc2c(c1)Cc1cc(/C(C)=N/NC(N)=NC)ccc1-2", "growth inhibition": "45% (inactive)"},
      {"smiles": "O=C(Nc1ccccc1)OCCc1ccc(Br)cc1", "growth inhibition": "-1% (inactive)"},
      {"smiles": "CN(C)CC/C(=N\\Nc1ccc(Cl)cc1)c1ccccc1", "growth inhibition": "100% (active)"},
      {"smiles": "O=C1Nc2ccccc2/C1=N\\N=c1/scc(-c2ccccc2)n1-c1ccccc1", "growth inhibition": "8% (inactive)"},
      {"smiles": "CC(C)(C)C(=O)CC(=O)C(F)(F)C(F)(F)C(F)(F)F.CC(C)(C)C(=O)CC(=O)C(F)(F)C(F)(F)C(F)(F)F.CC(C)(C)C(=O)CC(=O)C(F)(F)C(F)(F)C(F)(F)F.[Fe]", "growth inhibition": "43% (inactive)"},
      {"smiles": "COc1cc(N=Nc2cccc(S(N)(=O)=O)c2)c2ccccc2c1N", "growth inhibition": "2% (inactive)"},
      {"smiles": "O=C(/C=C/C(=O)OCCCl)OCCCl", "growth inhibition": "4% (inactive)"},
      {"smiles": "CCc1ccccc1NC(=O)C1=C(C)NC(C)=C(C(=O)Nc2c(CC)cccc2CC)C1c1ccc2c(c1)OCO2", "note": "(stereo not given)", "growth inhibition": "29% (inactive)"},
      {"smiles": "Oc1c(Cl)cc(Cl)c2cccnc12", "growth inhibition": "21% (inactive)"},
      {"smiles": "COc1ccc2c(c1)[n+]([O-])c(-c1ccccc1)c(N)[n+]2[O-]", "growth inhibition": "73% (active)"},
      {"smiles": "O=c1cccccc1[O-].O=c1cccccc1[O-].O=c1cccccc1[O-].[Sm+3]", "growth inhibition": "21% (inactive)"},
      {"smiles": "CCCCCCCCCCCCCCCCNc1ccn(C2CC(OP(=O)(O)OCC3OC(n4cc(CC)c(=O)[nH]c4=O)CC3O)C(CO)O2)c(=O)n1", "note": "(stereo not given)", "growth inhibition": "94% (active)"},
      {"smiles": "Nc1ccccc1OCC(O)CN1CCN(Cc2ccccc2)CC1", "note": "(stereo not given)", "growth inhibition": "-11% (inactive)"},
      {"smiles": "O=S(=O)(O)c1ccc(O)c2cc(Nc3ccccc3)ccc12", "growth inhibition": "-4% (inactive)"},
      {"smiles": "CCOC(=O)/C(=C\\c1ccc(-c2ccccc2)cc1)C(C)=O", "growth inhibition": "21% (inactive)"},
      {"smiles": "O=C(C(Oc1ccc(Cl)cc1)Oc1ccc(Cl)cc1)N(O)c1ccccc1OCc1ccccc1", "growth inhibition": "18% (inactive)"},
      {"smiles": "CN(C)CC1CCC/C(=C\\c2ccc(Cl)cc2)C1=O", "note": "(stereo not given)", "growth inhibition": "-28% (inactive)"},
      {"smiles": "COc1ccc(/C=N/Nc2ccccc2)cc1", "growth inhibition": "-6% (inactive)"},
      {"smiles": "O=C1c2ccccc2-c2ccccc2C(=O)C1(Br)Br", "growth inhibition": "3% (inactive)"},
      {"smiles": "CC(=O)Nc1ccc(C(=O)n2[nH]c(C)c(/C=C3\\C(=O)C=Cc4ccccc43)c2=O)cc1", "growth inhibition": "15% (inactive)"},
      {"smiles": "CC1OC2CC(=O)OC2C2=C1C(=O)c1c(O)cccc1C2=O", "note": "(stereo not given)", "growth inhibition": "99% (active)"},
      {"smiles": "CCOC(=O)C(CCSC)C(=O)OCC", "growth inhibition": "4% (inactive)"},
      {"smiles": "C[CH2][Sn]([CH2]C)([O]C(=O)c1cccc(OC)c1)[O][Sn]([CH2]C)([CH2]C)[O]C(=O)c1cccc(OC)c1", "growth inhibition": "36% (inactive)"},
      {"smiles": "O=C(Nc1ccccc1)Oc1c(Cl)c(Cl)c(Cl)c(Cl)c1Cl", "growth inhibition": "26% (inactive)"},
      {"smiles": "CCN(CC)CCNc1ccc2nnn3c4ccc([N+](=O)[O-])cc4c(=O)c1c23", "growth inhibition": "5% (inactive)"},
      {"smiles": "CCCCCCN(CCCCCC)CCC(=O)c1ccc2cc(Br)c3ccccc3c2c1", "growth inhibition": "75% (active)"},
      {"smiles": "COC(=O)/C=C1/Nc2ccc(Cl)cc2C(=O)NC1=O", "growth inhibition": "36% (inactive)"},
      {"smiles": "CN(C)COC(=S)SCN(C)C", "growth inhibition": "99% (active)"},
      {"smiles": "Clc1ccc(-c2noc(CN3CCCCC3)n2)cc1", "growth inhibition": "2% (inactive)"},
      {"smiles": "CCCCCCCCCCCCCC(=O)OCC(O)CO", "note": "(stereo not given)", "growth inhibition": "4% (inactive)"},
      {"smiles": "CCC[CH2][Sn]([CH2]CCC)([O]C(=O)c1cccc(F)c1)[O]C(=O)c1cccc(F)c1", "growth inhibition": "-1% (inactive)"},
      {"smiles": "CCCCCCCCCCCCCCCCC1CCc2ccccc21", "note": "(stereo not given)", "growth inhibition": "11% (inactive)"},
      {"smiles": "CCOC(=O)NCCCc1ccc2oc3ccccc3c2c1", "growth inhibition": "-3% (inactive)"}
    ]}
  ]
}
